High-throughput results: PubChem BioAssay, National Center for Advancing Translational Sciences (NCATS)
IDH1 R132H inh = qHTS for Inhibitors of mutant isocitrate dehydrogenase 1 (IDH1): qHTS; Isocitrate dehydrogenase [NADP] cytoplasmic (Homo sapiens), O75874; IDH1-R132H enzyme, NADPH consumption, diaphorase/resazurin fluorescence; Potency, µM (titrated, usually from 76.6 µM), hits mostly inhibitors; hit rate 0.093% among 390,000; further: nearly all actives have a fitted effect of over 65% in size
Target sequence (O75874 whole entry R132H, stated change not applied): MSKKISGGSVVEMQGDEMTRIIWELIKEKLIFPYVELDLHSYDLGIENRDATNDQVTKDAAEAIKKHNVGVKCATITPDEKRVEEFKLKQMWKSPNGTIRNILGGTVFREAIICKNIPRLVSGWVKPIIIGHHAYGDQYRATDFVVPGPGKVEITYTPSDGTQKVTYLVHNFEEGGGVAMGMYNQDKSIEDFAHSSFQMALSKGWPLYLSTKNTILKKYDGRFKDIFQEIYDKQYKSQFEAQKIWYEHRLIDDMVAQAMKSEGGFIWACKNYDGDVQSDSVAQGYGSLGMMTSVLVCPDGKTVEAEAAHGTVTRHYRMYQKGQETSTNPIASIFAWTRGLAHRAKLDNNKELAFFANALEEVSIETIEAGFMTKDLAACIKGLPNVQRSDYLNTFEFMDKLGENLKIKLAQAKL
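IDH1-R132H (0.5 ug/mL) preincubated 30 min with compound, then NADPH (0.016 mM) and alpha-KG (2 mM) added; 80 min at RT, pH 7.5. Remaining NADPH coupled via diaphorase/resazurin to fluorescence (540/590 nm); concentration-response curves normalized to no-enzyme control.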
TrxR1 inh = qHTS Assay for Inhibitors of Mammalian Selenoprotein Thioredoxin Reductase 1 (TrxR1): qHTS | Thioredoxin reductase 1, cytoplasmic (Rattus norvegicus), O89049 | recombinant rTrxR1, NADPH fluorescence consumption, selenite substrate | Potency, µM (top dose mostly 114 µM), hits mostly inhibitors | hit rate 1% among 390,000; further: nearly all actives have a fitted effect of over 65% in size
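Rat TrxR1 (90 nM in the dispensed reagent) was pre-reduced with 400 uM NADPH for 5 min at room temperature, then incubated with compound for 15 min. After 400 uM selenite was added, NADPH fluorescence (Ex 340/Em 450 nm) was followed for 8 min.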
TrxR1 substrate = qHTS Assay for Substrates of Mammalian Selenoprotein Thioredoxin Reductase 1 (TrxR1): qHTS. AID 588456, 2011. hit rate 0.01% among 390,000. Potency, µM (series often up to 114 µM). Thioredoxin reductase 1, cytoplasmic (Rattus norvegicus), O89049. purified TrxR1 substrate turnover, NADPH consumption readout; further: nearly all actives have a fitted effect of over 50% in size
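Rat TrxR1, dispensed at 90 nM, was prereduced with 400 uM NADPH (final) for 5 min at ~22 deg C, then incubated with compound 15 min before 400 uM selenite. A first-read NADPH fluorescence drop versus no-compound background flagged substrates.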
GLS inh = qHTS for Inhibitors of Glutaminase (GLS). GLS enzymatic activity, qHTS titration. hit rate 0.21% among 410,000. AID 624170, 2012. Potency, µM (highest dose often 45.5 µM), usual class: inhibitors. Glutaminase kidney isoform, mitochondrial (Homo sapiens), O94925
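Assay buffer: 45 mM KH2PO4 pH 8.2, 0.02% Tween-20. hKGA acts on L-glutamine (1 mM solution added); product glutamate is reported by an oxidase/peroxidase Amplex Red coupling, with fluorescence taken at baseline and 30 min.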
Resorufin autofl = qHTS for Inhibitors of mutant isocitrate dehydrogenase 1 (IDH1): Cherrypicks Autofluorescence Interference; inhibition of signal, % at 51.2 µM; 750 tested, under 10 active; shares compounds with IDH1 R132H inh; Resorufin detection reagent fluorescence interference, cell-free
IDH1 WT = qHTS for Inhibitors of mutant isocitrate dehydrogenase 1 (IDH1): Cherrypicks in WT IDH1 | shares compounds with IDH1 R132H inh | WT IDH1 enzyme, NADPH diaphorase/resazurin fluorescence | Potency, µM (titrated, usually from 115 µM), hits mostly inhibitors | hit rate 9% among 750; further: nearly all actives have a fitted effect of over 55% in size
Target sequence (O75874 whole entry, looked up): as the sequence (O75874 whole entry R132H, stated change not applied) above, with H132R counted along it
mIDH1 confirm = qHTS for Inhibitors of mutant isocitrate dehydrogenase 1 (IDH1): Confirmation of Cherrypicks. shares compounds with IDH1 R132H inh. IDH1 R132H enzyme, NADPH diaphorase/resazurin fluorescence. Potency, µM (highest dose often 76.6 µM), most hits filed as inhibitors. hit rate 83% among 750; further: nearly all actives have a fitted effect of over 50% in size
Numbers stand for hits; [ ] = dose if it differs, or a comment. Hits are enriched below; roughly 1.2% of the tested compounds scored in any of these assays. The call rests on the fitted dose curve; in most records, active means well fitted curve in the direction sought with a large enough effect; inconclusive means small, poorly fitted or top-dose-only effect, or another doubt; inactive means no such curve, though single readings can be large; an effect the other way counts as inactive or inconclusive.

How did Cc1ccc(Sc2ccc(NC(=O)CCl)cc2)cc1C do in these assays?
IDH1 R132H inh: inconclusive; TrxR1 inh: inconclusive; TrxR1 substrate: inactive; GLS inh: inactive; Resorufin autofl: inactive; IDH1 WT: inconclusive; mIDH1 confirm: 39.8µM

Results for Cc1[nH]n(-c2ccccc2)c(=O)c1C(c1cccc([N+](=O)[O-])c1)c1c(C)[nH]n(-c2ccccc2)c1=O ?
IDH1 R132H inh: inactive; TrxR1 inh: inconclusive; TrxR1 substrate: inactive; GLS inh: inactive

Results for Cc1cc(=O)oc2c(CN3CCCCC3)c(O)ccc12 ?
IDH1 R132H inh: inactive; TrxR1 inh: inactive; TrxR1 substrate: inactive; GLS inh: inactive

How did C[C@H](/C=C/[C@H](C)C(C)(C)O)[C@H]1CC[C@H]2/C(=C/C=C3C[C@@H](O)C[C@H](O)C3)CCC[C@]12C do in these assays?
GLS inh: inactive

What do the screens show for `CC1(C)CC(=O)C2=C(C1)NC1=C(C(=O)c3ccccc31)C2c1cc([N+](=O)[O-])ccc1O` (stereo not drawn)?
IDH1 R132H inh: inconclusive; TrxR1 inh: inconclusive; TrxR1 substrate: inactive; GLS inh: inactive; Resorufin autofl: inactive; IDH1 WT: inactive; mIDH1 confirm: 32µM

What do the screens show for `CN1C(=O)C(O)(CC(=O)/C=C/c2ccco2)c2ccccc21` (stereo not drawn)?
IDH1 R132H inh: inactive; TrxR1 inh: inactive; TrxR1 substrate: inactive; GLS inh: inactive

What do the screens show for `COc1cccc(C(c2c(O)nc(SC)n(C)c2=O)c2c(O)nc(SC)n(C)c2=O)c1`?
IDH1 R132H inh: inactive; TrxR1 inh: inconclusive; TrxR1 substrate: inactive; GLS inh: inactive

What do the screens show for `CC(=O)Oc1cccc2c1C(=O)c1c(OC(C)=O)cc(C(=O)O)cc1C2=O`?
IDH1 R132H inh: inconclusive; TrxR1 inh: inactive; TrxR1 substrate: inactive; GLS inh: inactive

What do the screens show for `COC(C/C=C/C(=O)COCc1ccccc1)OC`?
IDH1 R132H inh: inactive; TrxR1 inh: inconclusive; TrxR1 substrate: inactive; GLS inh: inactive

Results for Fc1ccc(C(c2ccc(F)cc2)N2CCN(CC=Cc3ccccc3)CC2)cc1 ?
GLS inh: inactive

How did Cc1ccc(NCCC(=O)c2cccs2)cc1Cl do in these assays?
IDH1 R132H inh: inactive; TrxR1 inh: inconclusive; TrxR1 substrate: inactive; GLS inh: inactive

What do the screens show for `Cc1ccc(N2C(=O)c3n[nH]c(C)c3C2c2ccc(C(C)C)cc2)cc1` (stereo not drawn)?
IDH1 R132H inh: inconclusive; TrxR1 inh: inactive; TrxR1 substrate: inactive; GLS inh: inactive; Resorufin autofl: inactive; IDH1 WT: inactive; mIDH1 confirm: 28µM

How did CC(C)CCNC(=O)c1ccc2c(c1)NC(=O)C(C(C)C)N2 (stereo not drawn) do in these assays?
IDH1 R132H inh: inactive; TrxR1 inh: inactive; TrxR1 substrate: inactive; GLS inh: inactive

What do the screens show for `CC1CCCCC1NC(=O)c1cn(C)c2ccc(S(=O)(=O)N3CCCC3)cc2c1=O` (stereo not drawn)?
IDH1 R132H inh: inconclusive; TrxR1 inh: inactive; TrxR1 substrate: inactive; GLS inh: inactive; Resorufin autofl: inactive; IDH1 WT: inactive; mIDH1 confirm: 22.4µM

How did O=C(NC1CCCCC1)C(c1ccncc1)N(C(=O)c1ccco1)c1ccc(F)cc1 (stereo not drawn) do in these assays?
IDH1 R132H inh: inconclusive; TrxR1 inh: inactive; TrxR1 substrate: inactive; GLS inh: inactive; Resorufin autofl: inactive; IDH1 WT: inactive; mIDH1 confirm: 40µM

How did CC(C)C[C@H]1CN([C@@H](Cc2ccc(O)cc2)CN2CCC[C@@H]2CN2C(=O)C(=O)NC[C@@H]2Cc2ccccc2)C(=O)C(=O)N1CC1CCCCC1 do in these assays?
IDH1 R132H inh: 45µM; TrxR1 inh: inactive; TrxR1 substrate: inactive; GLS inh: inactive; Resorufin autofl: inactive; IDH1 WT: inactive; mIDH1 confirm: 14µM

How did CC(C)N1C(=O)S/C(=C\c2ccc(-c3ccc(Cl)c(C(=O)O)c3)o2)C1=O do in these assays?
IDH1 R132H inh: inactive; TrxR1 inh: inactive; TrxR1 substrate: inactive; GLS inh: inconclusive

What do the screens show for `CC(C)C[C@@H](CN1CCC[C@@H]1CN1C(=O)C(=O)NC[C@@H]1Cc1ccccc1)N1C[C@H](Cc2ccccc2)N(CC2CCCCCC2)C(=O)C1=O`?
IDH1 R132H inh: 40µM; TrxR1 inh: inactive; TrxR1 substrate: inactive; GLS inh: inactive; Resorufin autofl: inactive; IDH1 WT: inactive; mIDH1 confirm: 20µM

How did O=C(CCl)N1CCN(S(=O)(=O)c2ccc3ccccc3c2)CC1 do in these assays?
IDH1 R132H inh: 52µM; TrxR1 inh: 8.9µM; TrxR1 substrate: inactive; GLS inh: inactive; Resorufin autofl: inactive; IDH1 WT: inactive; mIDH1 confirm: 20µM

Results for Cc1ccc(N(C(=O)c2ccco2)C(C(=O)NC2CCCC2)c2ccco2)c(C)c1 (stereo not drawn) ?
IDH1 R132H inh: inconclusive; TrxR1 inh: inactive; TrxR1 substrate: inactive; GLS inh: inactive; Resorufin autofl: inactive; IDH1 WT: inactive; mIDH1 confirm: 20µM

What do the screens show for `CCC(CO)Oc1cc(NC(=O)c2ccc(C)cc2)c2ncn(C(C)C)c2c1` (stereo not drawn)?
IDH1 R132H inh: inactive; TrxR1 inh: inactive; TrxR1 substrate: inactive; GLS inh: inactive

Results for CCOC(=O)C(=CNc1nc(-c2ccccc2)c(C(=O)Nc2ccc(-c3ccccc3)cc2)s1)C(=O)OCC ?
IDH1 R132H inh: inactive; TrxR1 inh: inactive; TrxR1 substrate: inactive; GLS inh: inactive

Results for O=C1/C(=C\c2ccco2)SC(=S)N1c1ccc(O)cc1 ?
IDH1 R132H inh: inactive; TrxR1 inh: inactive; TrxR1 substrate: inactive; GLS inh: inactive

Results for CCCCC(NC(=O)CCc1c(C)c2cc3c4c(oc3c(C)c2oc1=O)CCCC4)C(=O)O (stereo not drawn) ?
IDH1 R132H inh: 46µM; TrxR1 inh: inactive; TrxR1 substrate: inactive; GLS inh: inactive; Resorufin autofl: inactive; IDH1 WT: inactive; mIDH1 confirm: 25µM

What do the screens show for `O=C1c2[nH]nc(-c3ccccc3O)c2C(c2ccc(Cl)cc2)N1Cc1ccco1` (stereo not drawn)?
IDH1 R132H inh: 39.8µM; TrxR1 inh: inactive; TrxR1 substrate: inactive; GLS inh: inactive; Resorufin autofl: inactive; IDH1 WT: inactive; mIDH1 confirm: 28.2µM
